Assay outcomes as filed in PubChem BioAssay.
NPSR antag = blocks cAMP signaling of the human neuropeptide S receptor; Q6W5P4; CHO-NPSR cells, cAMP TR-FRET, antagonist mode; Potency, µM (series often up to 38.3 µM), for inactives: at the highest dose activity change, negative = inhibition, hits mostly inhibitors; 220,000 tested, 1% active; note: nearly all actives have a fitted effect of over 50% in size
Target sequence (Q6W5P4 whole entry, looked up): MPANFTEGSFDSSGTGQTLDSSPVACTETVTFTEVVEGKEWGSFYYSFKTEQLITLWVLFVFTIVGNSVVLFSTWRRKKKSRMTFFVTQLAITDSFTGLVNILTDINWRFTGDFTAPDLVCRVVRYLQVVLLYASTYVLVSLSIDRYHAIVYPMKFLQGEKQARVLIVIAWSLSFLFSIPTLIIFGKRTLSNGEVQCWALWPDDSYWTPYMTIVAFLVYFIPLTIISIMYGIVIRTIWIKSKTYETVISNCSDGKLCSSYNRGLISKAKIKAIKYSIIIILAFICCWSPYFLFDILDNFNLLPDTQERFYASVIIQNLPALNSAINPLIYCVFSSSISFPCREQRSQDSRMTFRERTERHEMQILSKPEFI
TrxR1 substrate = rat thioredoxin reductase 1 substrate activity. 390,000 tested, 0.01% active. O89049. Potency, µM (top dose mostly 114 µM), for the others: at the highest dose activity change, negative = substrate turnover. purified TrxR1 substrate turnover, NADPH consumption readout; note: nearly all actives have a fitted effect of over 50% in size
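Rat TrxR1, dispensed at 90 nM, was prereduced with 400 uM NADPH (final) for 5 min at ~22 deg C, then incubated with compound 15 min before 400 uM selenite. A first-read NADPH fluorescence drop versus no-compound background flagged substrates.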
TrxR1 inh = rat TrxR1 inhibition; Potency, µM (doses to about 114 µM), inactives show top-dose activity change, negative = inhibition, hits mostly inhibitors; AID 588453; 390,000 tested, 1% active; recombinant rTrxR1, NADPH fluorescence consumption, selenite substrate; note: nearly all actives have a fitted effect of over 65% in size
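Rat TrxR1 (90 nM in the dispensed reagent) was pre-reduced with 400 uM NADPH for 5 min at room temperature, then incubated with compound for 15 min. After 400 uM selenite was added, NADPH fluorescence (Ex 340/Em 450 nm) was followed for 8 min.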
GALK inh = galactokinase (human) inhibition | P51570 | Purified GALK, Kinase-Glo residual ATP luminescence | Potency, µM (titrated, usually from 57.5 µM), without a hit: at the top dose activity change, negative = inhibition, hits mostly inhibitors | 270,000 tested, 0.007% active | AID 1868
Target sequence (P51570 whole entry, looked up): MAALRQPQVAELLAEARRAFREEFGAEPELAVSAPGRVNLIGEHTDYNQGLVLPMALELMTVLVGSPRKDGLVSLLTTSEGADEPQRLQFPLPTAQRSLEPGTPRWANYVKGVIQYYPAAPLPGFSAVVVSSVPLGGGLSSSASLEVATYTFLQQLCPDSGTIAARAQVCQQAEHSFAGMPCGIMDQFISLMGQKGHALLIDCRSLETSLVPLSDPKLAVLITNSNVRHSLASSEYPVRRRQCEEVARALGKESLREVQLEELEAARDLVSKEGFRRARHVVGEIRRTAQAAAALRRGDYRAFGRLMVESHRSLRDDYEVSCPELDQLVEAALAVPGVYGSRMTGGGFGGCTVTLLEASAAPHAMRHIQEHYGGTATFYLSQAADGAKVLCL
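GALK at 5 nM final was combined with compound, 35 uM ATP and 100 uM galactose in HEPES pH8.0 with MgCl2 and DTT. The reaction ran one hour at room temperature before luminescent ATP detection.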
The depositor's hits bear a star; i = inactive; ? = inconclusive; . = no result given; [ ] = dose if it differs, or a comment. Most compounds without a hit are left out; they make up all but 1.2% or so of the library. Calls come from the whole dose curve; as a rule, active = well fitted curve in the direction sought with a large enough effect; inconclusive = small, poorly fitted or top-dose-only effect, or another doubt; inactive = no such curve, though single readings can be large; an effect the other way counts as inactive or inconclusive. % is set by controls: 0 for no effect and ±100 for the full control effect; potency is the fitted concentration of half-maximal effect.

SMILES	NPSR antag	TrxR1 substrate	TrxR1 inh	GALK inh
CC(C)c1ccc(S(=O)(=O)c2nnn3c2nc(N2CCOCC2)c2sccc23)cc1	.	23.2%	36.9%	.
CC(=O)Nc1ccc(NC(=O)C2CCC(N3C(=O)C4C5C=CC(C6CC56)C4C3=O)CC2)cc1 (stereo unspecified)	.	2.2%	25.1µM*	1.0%
CCCc1nc2sc3c(SCC(=O)NCc4ccco4)ncnc3c2c2c1CCC2	-1.7%[46.1 µM]	2.0%	44.7µM*	10.9%
CCOC(=O)/C(=C\c1ccccc1)NC(=O)c1ccccc1	?	-7.8%	-2.3%	4.8%
CC1=CN2C(=N)/C(=C/c3ccc([N+](=O)[O-])o3)C(=O)N=C2S1	12.6µM*	-16.5%	2.51µM*	2.9%
CC(=O)CCS(=O)(=O)c1ccc(Oc2ccc(S(=O)(=O)CCC(C)=O)cc2)cc1	4.2%[46.1 µM]	-2.3%	50.1µM*	-0.2%
Cc1ccc(/C=C/C(=O)OCC(=O)NC(C)c2ccccc2)o1 (stereo unspecified)	.	-7.6%	50.1µM*	.
CCOC(=O)c1ccc(NC2SC(=O)N(Cc3cccc(C(=O)O)c3)C2=O)cc1 (stereo unspecified)	.	-4.6%	79.4µM*	.
COc1ccc(OC)c(NC(=O)Cn2ccc3ccccc3c2=O)c1	.	-5.1%	-5.2%	.
O=C1S/C(=C\c2ccc(N3CCOCC3)o2)C(=O)N1c1ccccc1	-39.8%	5.4%[57.1 µM]	3.98µM*	-0.7%
O=C1c2oc3ccccc3c(=O)c2C(c2cccc(O)c2)N1CCCN1CCOCC1 (stereo unspecified)	-0.6%[46.1 µM]	4.2%	44.7µM*	2.5%
COC(=O)C(NNc1ccccc1C)(NC(=O)c1ccc(F)cc1)C(F)(F)F (stereo unspecified)	-14.3%[46.1 µM]	-1.2%	28.2µM*	-1.6%
CC(=O)C[C@H]1c2cc(F)cc(F)c2S(=O)(=O)N1C1CCN(Cc2ccccc2)CC1	.	2.5%	2.1%	.
CC(=O)NC(Cc1ccc(I)cc1)C(=O)NCC(N)C(=O)c1ccccc1 (stereo unspecified)	.	3.4%	10.6%	.
Cc1ccc(C(=O)N2C(=S)C(c3ccc(F)cc3)=NC23CCN(C)CC3)cc1	?	-9.8%	20µM*	-3.2%
Cc1cc(N)c2ccccc2[n+]1CCCCCCCCCCCCCC[n+]1c(C)cc(N)c2ccccc21	15.8µM*	.	?	.
COc1ccc(OC)c(/C=C/c2cc3ccccc3cn2)c1	.	-2.6%	3.1%	.
CCOc1ccccc1C(=O)NCC(c1ccc(N(C)C)cc1)N1CCc2ccccc21 (stereo unspecified)	.	-4.2%[57.1 µM]	-5.9%[57.1 µM]	.
COc1cc(NS(=O)(=O)c2ccc(NC(=S)NC(=O)/C=C/c3ccco3)cc2)ncn1	10µM*	-17.4%	56.2µM*	6.1%
CCOC(=O)C(C(=O)OCC)c1cc(Br)c2noc3c2c1C(=O)c1ccccc1-3	3.98µM*	2.3%	?	-0.7%
Cc1ccc(NC(=O)c2ccco2)c(NC(=O)c2ccccc2)c1	.	9.0%	19.6%	4.4%
Cn1nnnc1Sc1ncnc2scc(-c3cccs3)c12	.	0.1%	44.7µM*	.
CCc1ccc(CNC(=O)c2cccc(-n3c(C)nc4cccnc43)c2)cc1	.	-0.8%	15.7%	.
CCOC(=O)C1(C)Oc2ccccc2C(c2ccc(OC)cc2)=C1C(=O)OC (stereo unspecified)	.	-4.1%	5.9%	.
Oc1ccccc1C=NNC(=S)Nc1ccc(F)cc1	.	8.2%[57.1 µM]	-16.1%	.
SMILES	NPSR antag	TrxR1 substrate	TrxR1 inh	GALK inh
C=CC[n+]1cccc2cccc(O)c21	.	-0.1%	14.2%	.
O=C(NCS(=O)(=O)c1ccccc1)c1ccccc1	0.0%[46.1 µM]	4.1%	44.7µM*	3.0%
CN(C)c1ccc(C=c2c3ccccc3n3c2cc(-c2ccccc2)[n+]3C)cc1	.	1.2%[11.4 µM]	6.1%[11.4 µM]	.
O=C(c1ccccc1F)N1c2nc(-c3ccco3)nn2C2(CCCCC2)[C@@H]2CCCC[C@@H]21	.	-3.4%	25.1µM*	.
CC(=O)N1CCN(c2ccc(NC(=O)c3ccc([N+](=O)[O-])o3)cc2Cl)CC1	.	-2.8%	-11.0%	5.0%
O=C1C=CC(=O)N1CCCCCCN1C(=O)C=CC1=O	?	5.8%	0.708µM*	0.4%
COc1ccc(C(=O)NCC23C=CC(O2)C2C(=O)N(Cc4ccccc4)C(=O)C23)cc1 (stereo unspecified)	-8.1%[46.1 µM]	-1.5%	25.1µM*	1.9%
Cc1sc2nnn(CC(=O)N3CCN(C(=O)c4ccco4)CC3)c(=O)c2c1C	.	0.5%	?	.
COc1cc(OC)cc(-n2c(=O)c3ccccc3n(CC(=O)NCCc3ccc(OC)c(OC)c3)c2=O)c1	.	-0.7%	17.7%	.
CCOC(=O)Cc1csc(NC(=O)NC2(C(F)(F)F)Oc3ccccc3O2)n1	-24.8%[46.1 µM]	-5.4%	11.2µM*	0.0%
CC1CCN(C(=O)COC(=O)/C=C/c2ccc(Br)o2)CC1	.	-2.9%	25.1µM*	.
CC(C)(C)c1cc(N2CCOCC2)n2ncc(-c3ccc(Cl)cc3)c2n1	.	174.3%	89.1µM*	-4.4%
CCOc1cccc2sc(NC(=O)CCS(=O)(=O)c3ccccc3)nc12	.	-1.5%	4.1%	5.0%
Cc1ccc(NC(=O)CN2C(=O)C(C)(C)c3cc(S(=O)(=O)N4CCCCC4)ccc32)c(Br)c1	.	1.6%[57.1 µM]	13.6%[57.1 µM]	.
Cn1c(=O)[nH]c(=O)c2c1nc(Br)n2CCC(=O)c1ccccc1	-9.8%[46.1 µM]	5.3%[57.1 µM]	17.8µM*	4.7%
Nc1cc(OC(=O)c2cccs2)nn1S(=O)(=O)c1ccc(F)cc1	15.7%[46.1 µM]	3.5%	79.4µM*	-0.8%
N#CCCN(C(=O)COC(=O)c1nc(Cl)ccc1Cl)c1ccccc1	.	-8.7%	-7.0%	.
CCN(CC(=O)Nc1ccc(Br)cc1)CC(=O)Nc1cc(C)on1	.	-7.8%	-35.0%	.
CC(C)(C)CC(C)(C)N=C1Nc2ccc(Cl)cc2NC12C[C@H]1CCC(=O)N3CC[C@@H](C2)[C@@H]13 (stereo partly specified)	.	-11.4%	-7.9%	.
COc1ccc(C(=O)CCN(C)C)c2ccccc12	.	1.2%	0.398µM*	.
O=C(Nc1ccc(NC(=O)c2cccc([N+](=O)[O-])c2)cc1)c1cccc([N+](=O)[O-])c1	.	-11.1%	-15.4%	3.6%
O=C(CC1SC(N2CCCCC2)=NC1=O)Nc1cccc(C(=O)N2CCCC(C(F)(F)F)C2)c1 (stereo unspecified)	.	10.0%	11.7%	.
CC(=O)c1ccc2c(c1)C1C=CCC1C(c1ccc(S(=O)(=O)N3CCOCC3)cc1)N2 (stereo unspecified)	-0.6%	-8.9%	50.1µM*	0.3%
CCc1ccc(-c2nc(CS(=O)CC(=O)NCc3ccccc3)c(C)o2)cc1 (stereo unspecified)	.	2.2%	31.6µM*	1.7%
CCC(C)NC(=O)CS(=O)Cc1nc(-c2cccc(OC)c2)oc1C (stereo unspecified)	-8.5%[46.1 µM]	10.3%[57.1 µM]	25.1µM*	2.4%
SMILES	NPSR antag	TrxR1 substrate	TrxR1 inh	GALK inh
Cc1cc(=O)oc2cc(O)ccc12	.	i	50.1µM*	.
COc1ccc(C(=O)COC(=O)Cn2nnc3ccccc32)cc1Br	-9.0%[46.1 µM]	1.0%	15.5%	-4.5%
COc1ccc(N=N/C(=C\O)C(=O)c2ccco2)cc1	-57.8%	1.9%[57.1 µM]	15.8%[57.1 µM]	1.0%
CS(=O)(=O)N1CCc2cc(C(=O)Nc3ccc(Cl)c(C(F)(F)F)c3)ccc21	.	0.5%	44.8%	.
Cc1cnnc2ccccc12	.	4.2%	0.4%	.
COc1ccccc1CCC(=O)O	.	1.2%	4.4%	.
